# Among all 360,000 compounds or so, about 1,300 (0.36%) were called active. This is one part of a sample in which actives are shown more often than they occur.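 How the source made its calls: active means inhibition above the mean of all tested compounds plus 3 SD (cut at about 70% in these data); inactive means the rest.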
# Biological target: Photoreceptor-specific nuclear receptor (Homo sapiens) (UniProt Q9Y5X4)
# Experiment: NCOR release from NR2E3 in cells – cell-based, luminescence, CHO-S, Gal4-NCOR/VP16-NR2E3, primary screen (AID 602229);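 further: 0% = DMSO with NR2E3 transfected cells and 100% = cells lacking NR2E3 construct; higher means lower luciferase signal from less NR2E3 corepressor binding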
# Details: CHO-S Gal4-NCOR/VP16-NR2E3 two-hybrid, luciferase; at 3.98 µM; active compounds read high
# Sequence of Photoreceptor-specific nuclear receptor (Homo sapiens) (Q9Y5X4 whole entry, looked up, the tested form may be a part): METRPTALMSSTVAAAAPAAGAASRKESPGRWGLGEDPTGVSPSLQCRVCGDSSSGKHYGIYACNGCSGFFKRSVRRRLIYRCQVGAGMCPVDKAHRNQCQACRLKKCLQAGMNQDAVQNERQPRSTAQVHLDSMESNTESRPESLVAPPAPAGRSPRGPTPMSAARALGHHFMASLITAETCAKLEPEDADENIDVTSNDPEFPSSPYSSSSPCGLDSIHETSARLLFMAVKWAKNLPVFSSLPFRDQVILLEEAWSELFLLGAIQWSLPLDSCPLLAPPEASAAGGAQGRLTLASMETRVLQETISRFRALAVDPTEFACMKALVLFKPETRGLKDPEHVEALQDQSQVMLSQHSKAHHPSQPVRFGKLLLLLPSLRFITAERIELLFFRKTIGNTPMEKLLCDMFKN
row,Compound,inhibition of corepressor binding
1,COc1ccc(S(=O)(=O)Nc2ccc3oc(C)c(C(C)=O)c3c2)cc1,60.2% (inactive)
2,Cc1ccc(OCc2nnc(SC3CCc4ccccc4C3=O)n2C)cc1 (configuration not stated),-9.34% (inactive)
3,OC[C@@H]1CN(Cc2ccc(F)cc2)C[C@H](n2cnc3c(NC4CCCC4)ncnc32)O1,-45.5% (inactive)
4,CC1CCCC(NC(=O)CN2CCN(Cc3ccc(Cl)cc3)C2=O)C1C (configuration not stated),2.85% (inactive)
5,COc1ccc(CCNC(=O)CSCc2ccc(Br)cc2)cc1OC,-15% (inactive)
6,O=C(CCc1ccc(S(=O)(=O)NC2CCCCC2)cc1)NCc1ccccc1,9.81% (inactive)
7,CCOC(=O)C1CCCN(C(=O)c2cc(-c3cccs3)oc2C)CC1 (configuration not stated),-1.14% (inactive)
8,CN(C)c1ccc(NC(=O)CSc2n[nH]c(-c3ccco3)n2)cc1,-21.3% (inactive)
9,CCCCC[C@@H]1C=C(C(=O)O)[C@H](c2ccc(C#N)cc2)N1S(=O)(=O)c1ccc(C)cc1,-8.3% (inactive)
10,Cc1nc([N+](=O)[O-])c(NCCCO)n1Cc1ccccc1,-10.6% (inactive)
11,COc1ccc(-c2ccc(C(=O)NC(C)C)c3occc23)c(C)c1,15.3% (inactive)
12,COc1cccc(CNC(=O)CCN2C(=S)NC(C)(C)CC2C)c1 (configuration not stated),9.24% (inactive)
13,O=C(Nc1nnc(-c2ccccc2)o1)c1cc(-c2cccs2)nc2ccccc12,88.7% (active)
14,O=C1C=C(c2cc(C(F)(F)F)cc(C(F)(F)F)c2)C[C@@H](c2ccc3c(c2)OCO3)C1,-2.34% (inactive)
15,O=C(Nc1cccc(Cl)c1)Nc1ccccc1NS(=O)(=O)c1cccs1,-13.8% (inactive)
16,O=S(=O)(Nc1ccc(Oc2ncccn2)c(Cl)c1)c1ccc(F)cc1,-0.77% (inactive)
17,COc1ccc(CNc2ncnc3ccccc23)cc1,96.1% (active)
18,O=C(CN1CCN(C(=O)c2ccco2)CC1)Nc1ccc(Cl)c(C(F)(F)F)c1,-9.37% (inactive)
19,CC(C)N=C1CCCC1C(=S)SSC(=S)C1CCCC1=NC(C)C (configuration not stated),82.3% (active)

row,Compound,inhibition of corepressor binding
1,CCOC(=O)c1cnc2ccc(F)cc2c1Nc1ccc2c(c1)OCCO2,-13.2% (inactive)
2,Cc1nc(-c2ccc(F)cc2)c(CC(=O)Nc2cc(S(=O)(=O)N3CCCCC3)ccc2C)s1,82.8% (active)
3,Cc1nn(-c2ccccc2)c(=O)c2noc(C)c12,-0.89% (inactive)
4,CCc1nc2ccc(C(=O)NC3CCN(Cc4ccccc4)CC3)cn2c1N(CC)CCOC,-6.67% (inactive)
5,COC(=O)c1cc(S(=O)(=O)NCC2CCN(Cc3ccc(Cl)cc3)CC2)cn1C,16.9% (inactive)
6,COc1cc(C(=O)NCc2ccc(-n3cccc3)cc2)cc(OC)c1OC,11.4% (inactive)
7,CCn1c(CNC(=O)c2cc(OC)c(OC)c(OC)c2)cc2cc(C)ccc21,89.3% (active)
8,CC(C)n1c(-c2ccncc2)n[nH]c1=S,-6.98% (inactive)
9,Cc1ccc(NC(=O)CN(C)CC(=O)Nc2cccc(F)c2)cc1[N+](=O)[O-],84.2% (active)
10,Cc1nc(CNS(=O)(=O)c2cc([N+](=O)[O-])ccc2C)cs1,6.54% (inactive)
11,CNS(=O)(=O)c1ccc2c(c1)[nH]c(=S)n2C,10% (inactive)
12,Cc1cc(C)c(S(=O)(=O)NCC2CCC(C(=O)NCc3ccc4c(c3)OCO4)CC2)c(C)c1 (configuration not stated),-8.75% (inactive)
13,Cc1cc(C)nc(NC(=O)Nc2ccccc2C(F)(F)F)n1,-48.1% (inactive)
14,COc1cc(CC(=O)Nc2nc(-c3ccc(F)c(F)c3)cs2)cc(OC)c1OC,103% (active)
15,Cc1nc2c(OCc3ccc(Cl)cc3Cl)cccn2c1N(C)CC1CC1,-9.82% (inactive)
16,Cc1nc2c(OCc3ccc(Cl)cc3)cccn2c1N(C)Cc1cccs1,-14.4% (inactive)
17,OCCCNc1nccc(-c2cc(Nc3cccc(Cl)c3)ncn2)n1,101% (active)
18,COc1ccc(CCNC(=O)CC2SC(=Nc3cc(C)cc(C)c3)NC2=O)cc1OC (configuration not stated),-33.4% (inactive)
19,CC(C)(CNC(=O)c1ccc(Cl)c(S(=O)(=O)N2CCc3ccccc3C2)c1)N1CCOCC1,-7.92% (inactive)

row,Compound,inhibition of corepressor binding
1,C/C(=N/NC(=S)Nc1ccccc1)c1ccc2c(c1)OCO2,-32% (inactive)
2,O=C(CN1CCN(S(=O)(=O)c2ccc(Br)cc2)CC1)Nc1ccccc1C(=O)c1ccccc1,3.01% (inactive)
3,CCNC(=O)CCc1nc(-c2ccc(C(C)(C)C)cc2)no1,75.3% (active)
4,CSc1ncccc1C(=O)Nc1nc2ccc(F)cc2s1,47.5% (inactive)
5,Cc1nc(NC(=O)CCC(=O)O)sc1C(=O)N(C)C,-26.6% (inactive)
6,CCCOC(=O)c1[nH]c2c(c1C)C(=O)CC(c1cccs1)C2 (configuration not stated),2.46% (inactive)
7,Nc1[nH]c(C(=O)c2ccccc2)c(-c2ccncc2)c1C(=O)NCc1cccc2ccccc12,3.22% (inactive)
8,CCCc1cc(=O)[nH]c(SCc2ccc(C#N)cc2)n1,-25.9% (inactive)
9,CCc1cccc(NC(=O)COC(=O)C2CCN(c3ccc(C(F)(F)F)cn3)CC2)c1,-19.1% (inactive)
10,O[C@@H]1C[C@H](c2ccccc2)N(Cc2cccs2)C[C@H]1n1cc(C2CC2)nn1,5.46% (inactive)
11,O=C(Nc1nnc(-c2ccc(Cl)cc2)o1)c1ccccc1Br,-48% (inactive)
12,COc1ccc(NS(=O)(=O)c2ccc(Oc3c(C#N)cccc3C#N)cc2)cc1,86.5% (active)
13,Cc1ccnc(NC(=O)C2CCN(S(=O)(=O)c3c(C)c(C)cc(C)c3C)CC2)c1,80.9% (active)
14,COc1ccc(S(=O)(=O)NCCOc2ccccc2)cc1F,-29.5% (inactive)
15,CCCc1cc(=O)[nH]c(SCC(=O)c2c(N)n(CC(C)C)c(=O)n(C)c2=O)n1,5.16% (inactive)
16,S=C(NN=Cc1ccccn1)Nc1ccccn1,52.5% (inactive)
17,Cc1ccc(CN(N=Nc2nonc2N)c2nonc2N)c(C)c1,-19.7% (inactive)
18,N#CC1=C(N)Oc2[nH]c(=S)[nH]c(=O)c2C12C(=O)Nc1ccccc12 (configuration not stated),-7.36% (inactive)
19,CCCCCCCCCCCCC(NC(C)=O)(C(=O)OCC)C(=O)OCC,34.1% (inactive)

# — PubChem BioAssay AID602229 (The Scripps Research Institute Molecular Screening Center, 2012)
